Experimental findings from the OligoGym collection are described below.

Holding throughout (test): pooled miR-30 sensor sort-seq; sequence = guide strand
Holding throughout (details): shRNA

In assay [1] the target is ZMYM3.
The target in assay [2] is ZMAT5.
The target in assay [3] is ZNF135.
For assay [4], the target named is ZNF100.
Assay [5] has as its target ZNF169.
Assay [6] concerns the target ZNF383.
Assay [7] deals with ZNF343.
Assay [8] deals with ZNF384.
Assay [9] concerns the target ZNF32.
The target in assay [10] is ZNF512B.
Assay [11] deals with ZNF592.
For assay [12], the target named is ZNF836.
Assay [13] deals with ZNRF2.
Assay [14] concerns the target ZSCAN21.
Assay [15] deals with ZNFX1.
Further: reference of the scale not given here.

TAGAACTTGACAGGGCAGCGGA: the sensor-assay potency score (higher = more potent) in assay [1] was -0.668.
In assay [2], TACCAGACCTTCTTGGCCTTGA showed a sensor-assay potency score (higher = more potent) of 0.178.
In the case of TAACATAGCACTAATGGGCGTT, in assay [3], the sensor-assay potency score (higher = more potent) came to 0.0821.
Same read-out and setting: then TTGCTTTAGAACTGACAGTTTG, with -1.45.
As for TGTCGTACCAGACCTTCTTGGC, the sensor-assay potency score (higher = more potent) in assay [2] was -0.415.
Regarding ATCTCGGAACATGTCGTACCAG, in assay [2], the sensor-assay potency score (higher = more potent) was -1.24.
For the sequence TTTGTGACACACTTGAGCGTAG, in [1], the sensor-assay potency score (higher = more potent) came to 0.22.
Regarding TTAAGCATTCGTGACATTCATA, the sensor-assay potency score (higher = more potent) in [3] was -1.02.
On to ATGTCGTACCAGACCTTCTTGG, for which the sensor-assay potency score (higher = more potent) in assay [2] is -1.05.
For TAATTTGTTATCATGTTCTTTG, the sensor-assay potency score (higher = more potent) in [4] was -0.537.
TATTTGTACAATATTTCTCAAG: the sensor-assay potency score (higher = more potent) in assay [4] was -1.35.
TCTGACATGTGGGAAAATCTGC showed a sensor-assay potency score (higher = more potent) in assay [2] of -0.533.
For the sequence ATGAATATCAGAGTCAACCTGC, the sensor-assay potency score (higher = more potent) in assay [3] was found to be 0.469.
For the sequence TTCTGTTTGACTTCCTTTGGAC, in assay [1], the sensor-assay potency score (higher = more potent) stood at 0.00295.
Consider TTCTCCAGTATAACTTACCTTA, for which the sensor-assay potency score (higher = more potent) in assay [4] was -0.393.
Sequence TTGGAGCCAAAGTCGCACTGGC returned a sensor-assay potency score (higher = more potent) in [2] of -0.262.
In the case of TTAATTTGTTATCATGTTCTTT, the sensor-assay potency score (higher = more potent) in assay [4] was -0.0243.
For the sequence TTTCTAGTATGTCTTATCTTAT, the sensor-assay potency score (higher = more potent) in [4] was -1.12.
Take TTACACAGGGTCTTGCACCAGA: the sensor-assay potency score (higher = more potent) in assay [1] was found to be 0.022.
In assay [2], AAAATCTGCAGTTGGAGCCAAA displayed a sensor-assay potency score (higher = more potent) of -1.1.
In turn, TGCATCTCGGAACATGTCGTAC returned a sensor-assay potency score (higher = more potent) in assay [2] of -1.55.
In turn, TAGAGCATCTTGGAGCTTCTAG displayed a sensor-assay potency score (higher = more potent) in assay [5] of -0.619.
In assay [6], TAAGATTTGAGCAATAACTAAA displayed a sensor-assay potency score (higher = more potent) of -1.31.
On to TTGATGAGATCTGAGTTCTGGC, for which the sensor-assay potency score (higher = more potent) in assay [7] was found to be 0.144.
With TACATGTTGACTGAGGAACTGC, in assay [7], the sensor-assay potency score (higher = more potent) is -0.356.
In assay [8], TTGGAGTAGAATGTCAGTGAGC returned a sensor-assay potency score (higher = more potent) of -0.969.
For the sequence TTGAGCCTGAGCCTGAGCCTGG, in [8], the sensor-assay potency score (higher = more potent) was -0.986.
As to TTGAATAAATTGTGAGTTCTGA, the sensor-assay potency score (higher = more potent) in [6] is -0.124.
With TTGACTTATGACTAAAGCCTCG, the sensor-assay potency score (higher = more potent) in assay [7] is -0.75.
Sequence TTGAAGAACGCTACATTCTGGG had a sensor-assay potency score (higher = more potent) in assay [9] of 0.82.
For the sequence TTGAGCAATAACTAAAGGCCTT, in assay [6], the sensor-assay potency score (higher = more potent) is -0.458.
Sequence TAAATTGTGAGTTCTGACTAAA gave a sensor-assay potency score (higher = more potent) in assay [6] of -0.929.
Take TTAGACTACCTTTTTGCCGGAA: the sensor-assay potency score (higher = more potent) in assay [9] is -0.355.
TCTCTGATGTTGAACAAGCTTT displayed a sensor-assay potency score (higher = more potent) in [6] of -0.743.
ATAGTCTCTACATTTTCCCCAT: the sensor-assay potency score (higher = more potent) in assay [7] is -0.495.
The same measure, in the same setting: then TTGACTTCTGGCTAAAACCTCG, with -0.583; and TATCATTAGAAGGCAAGCCTTT, with -0.78.
The sequence TTGAGGATCCTGTAGCCTCAGA displayed a sensor-assay potency score (higher = more potent) in assay [9] of -1.2.
For the sequence TTGAGGATGGACTTACTTCTAA, the sensor-assay potency score (higher = more potent) in [7] is -0.709.
TAACGTTAGACTACCTTTTTGC: the sensor-assay potency score (higher = more potent) in [9] was -0.0672.
For the sequence TTTATCTTTGTTGTGTTGCCGT, the sensor-assay potency score (higher = more potent) in [8] worked out at 0.173.
In assay [7], TTTGATGAGATCTGAGTTCTGG came in with a sensor-assay potency score (higher = more potent) of 0.519.
In turn, TGTAGTGTCTTCGAATCTGGGG displayed a sensor-assay potency score (higher = more potent) in [9] of 0.479.
AATGTCAGTGAGCACATCCGGC returned a sensor-assay potency score (higher = more potent) in [8] of -0.852.
Consider TTTGACTTATGACTAAAGCCTC, for which, in assay [7], the sensor-assay potency score (higher = more potent) is -0.874.
TTGACTTGTCACAAAAGCCTCG gave a sensor-assay potency score (higher = more potent) in assay [7] of -0.0132.
As to TCTTCCATGACAGTCCAGCAGG, the sensor-assay potency score (higher = more potent) in assay [9] is -1.26.
Regarding TTCTTTAGAGATAATAACTTGG, the sensor-assay potency score (higher = more potent) in [6] was -0.196.
In assay [6], TTCTATTTCATAAACTTCCTTC gave a sensor-assay potency score (higher = more potent) of -0.0685.
Consider TCTTCCTGTAGTGTCTTCGAAT, for which the sensor-assay potency score (higher = more potent) in [9] is -1.44.
In assay [6], TAACTTGGTTTCACACATCGAT gave a sensor-assay potency score (higher = more potent) of 0.203.
For the sequence ATATCTTCCATGACAGTCCAGC, in assay [9], the sensor-assay potency score (higher = more potent) was -0.761.
TAACATGTGAACCACAACTAAA displayed a sensor-assay potency score (higher = more potent) in assay [6] of -1.41.
For the sequence TTGATGTGTAACAAGATTGCCT, the sensor-assay potency score (higher = more potent) in assay [9] came to 0.254.
For TAGTGTCTTCGAATCTGGGGAT, the sensor-assay potency score (higher = more potent) in assay [9] is -0.0716.
As to TAGAAGGCAAGCCTTTCGCTTT, the sensor-assay potency score (higher = more potent) in [7] is -0.611.
Consider TTTCGCTTTATGATTTTGGGTC, for which the sensor-assay potency score (higher = more potent) in assay [7] is -0.0502.
Consider TTGAACAAGCTTTGAGCTCTGG, for which the sensor-assay potency score (higher = more potent) in assay [6] was determined as 0.42.
In turn, TTATCTTTGTTGTGTTGCCGTC yielded a sensor-assay potency score (higher = more potent) in assay [8] of 0.0211.
The sequence TGAATCTTCCTGTAGTGTCTTC displayed a sensor-assay potency score (higher = more potent) in [9] of -0.275.
In assay [6], TATATTCCAAAACATCTCCAAA registered a sensor-assay potency score (higher = more potent) of -1.29.
With TATCCCAGCTTGAGGATCCTGT, the sensor-assay potency score (higher = more potent) in assay [9] is -0.615.
In assay [10], TTGCTGACCACAATGGGCCTGC showed a sensor-assay potency score (higher = more potent) of 0.0376.
TTTAGAACTCTCTTTAGTGGGC: the sensor-assay potency score (higher = more potent) in assay [11] is 0.465.
On the same count and under the same terms, then ATTCTCTCTAGTCTCCATGGGC, with -0.404.
In [12], TTGTTTTAAGACTCTCTGCAGT had a sensor-assay potency score (higher = more potent) of -0.237.
As to TTTGTTTCCACTATGAACTGTC, in assay [12], the sensor-assay potency score (higher = more potent) came out at 1.2.
In turn, TTGACTGAAGACCTTGTCGCAT returned a sensor-assay potency score (higher = more potent) in assay [12] of -0.213.
In the case of TAAACACATTACAAGATGCAAA, the sensor-assay potency score (higher = more potent) in assay [13] is -1.15.
Sequence TTTTGTCTGAAGATCTTGCCAC came in with a sensor-assay potency score (higher = more potent) in assay [12] of 0.166.
TACTCAATCTGCAATCTCGGAC yielded a sensor-assay potency score (higher = more potent) in [14] of -0.338.
TACTTCAAACCATTCATCTATG: in assay [13], the sensor-assay potency score (higher = more potent) was -0.758.
Consider TAATTTGCCAAACAGACTCGTT, for which the sensor-assay potency score (higher = more potent) in assay [15] was -0.716.
As for TAACACACAACCAAGATGGGGA, the sensor-assay potency score (higher = more potent) in assay [15] stood at 0.323.
TTCTCTGCTATCTTGTAGCGGG: the sensor-assay potency score (higher = more potent) in [15] was -0.426.
For TTGTTAAACACATTACAAGATG, the sensor-assay potency score (higher = more potent) in assay [13] was -1.34.
In turn, TAGGAGAACATCTAAAGGCTTT registered a sensor-assay potency score (higher = more potent) in [12] of 0.15.
Sequence TAGACCTCTACTGCTATGCTAT yielded a sensor-assay potency score (higher = more potent) in assay [15] of -0.477.
TTCGTTACACTGATAAGGCTTC showed a sensor-assay potency score (higher = more potent) in [14] of 0.478.
As for TAGGAACTGATTCTCTACCTTT, the sensor-assay potency score (higher = more potent) in assay [14] is 0.143.
The sequence TTTATTATGAGAGTTAGTCTGC yielded a sensor-assay potency score (higher = more potent) in assay [15] of 0.368.
For TTCAGTTTGAAATTTCTGCAGT, in assay [12], the sensor-assay potency score (higher = more potent) was 0.363.
Regarding TAAGACTTGAAGACACTCTAAA, in assay [12], the sensor-assay potency score (higher = more potent) is -0.52.
As for TTGGTCTCTAGCTTCGTCGCTG, the sensor-assay potency score (higher = more potent) in assay [15] amounted to 0.295.
In turn, TTGAACGCTGAGTATAGGCTTT displayed a sensor-assay potency score (higher = more potent) in [12] of 0.0637.
For the sequence TTGAATAATAGCCAGTTCCCTT, in [15], the sensor-assay potency score (higher = more potent) was -1.02.
On the same count and under the same terms, under TACAACTGTAGCCAGAGCCTAT stands -0.979.
Take TTTGTTTTCTACATCCTCTTGA: in [12], the sensor-assay potency score (higher = more potent) came out at 0.866.
For TGGATCTTGAGCGAACTCCTGC, the sensor-assay potency score (higher = more potent) in assay [14] was -0.804.
In the case of TTTCTCTTCTAAGACATGCATC, the sensor-assay potency score (higher = more potent) in assay [15] is -0.81.
As to TTTCTCTGTAGTATGTACCATC, in [12], the sensor-assay potency score (higher = more potent) is -0.51.
For the sequence TTTATCAGTATTACCTATGTAG, the sensor-assay potency score (higher = more potent) in assay [13] came out at 0.361.
TAACTTTGACTAAAGGACTTGC came in with a sensor-assay potency score (higher = more potent) in [12] of 0.219.
TTGTCAAGACAAGAAAACCTAT returned a sensor-assay potency score (higher = more potent) in assay [13] of -0.902.
Consider ATAGACAAGGCAGTCGTGCTAT, for which the sensor-assay potency score (higher = more potent) in [13] stood at 0.0716.
Regarding TTGTCCACAACATGGACCCTGA, the sensor-assay potency score (higher = more potent) in assay [15] was -0.839.
In assay [13], TCGTGCTATAGTATCTCCCTGC yielded a sensor-assay potency score (higher = more potent) of 0.0677.
In the case of TTATGATATATGCATAGACAAG, in assay [13], the sensor-assay potency score (higher = more potent) is -1.91.
With TTTCTCTTCTTTCTCCTCGACT, in assay [14], the sensor-assay potency score (higher = more potent) was -0.944.
On to TTCAATCTCTTCTAGCCGCTGT, for which the sensor-assay potency score (higher = more potent) in assay [15] is 0.737.
In assay [13], TTAAACACATTACAAGATGCAA displayed a sensor-assay potency score (higher = more potent) of -0.454.
For the sequence TAATGTTTCTTCCTTAACTAGA, the sensor-assay potency score (higher = more potent) in [14] is -0.759.
Regarding TGCATAGACAAGGCAGTCGTGC, in [13], the sensor-assay potency score (higher = more potent) is -0.863.
Regarding TTACTTCAAACCATTCATCTAT, the sensor-assay potency score (higher = more potent) in assay [13] came out at 0.146.
TGATACAAACTCTATCACCGGA came in with a sensor-assay potency score (higher = more potent) in assay [14] of 0.695.
TTTGTCCACAACATGGACCCTG came in with a sensor-assay potency score (higher = more potent) in assay [15] of -0.317.
